Assay results taken from PubChem BioAssay AID504692 (The Scripps Research Institute Molecular Screening Center, 2011).
Several values for one entry are separate records, joined by “and”; a condition that tells them apart may be missing. Equal entries are not always repeated. Hit rate of the full screen: of about 340,000 compounds, about 2,000 (0.59%) were called active. This excerpt belongs to a sample that is enriched for actives. Values without a mark were called inactive. Cut-off read from the data, not from the text of the source: active = activation mostly above about 9.5% (no sharp cut-off); inactive = mostly below about 7.6%.

The compounds below were run against 5-hydroxytryptamine receptor 5A (Homo sapiens) (UniProt P47898) (assay: HTR5A agonists in luminescence cell assay, primary screen, counter-screen for OPRM1-OPRD1 heterodimer agonist project, full-deck HTS (AID 504692;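 note: 0% = cells with vehicle only and 100% = reference agonist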)). Conditions: cell-based, at 9.3 µM, hits give high values.
Chain of 5-hydroxytryptamine receptor 5A (Homo sapiens) (P47898 whole entry, looked up): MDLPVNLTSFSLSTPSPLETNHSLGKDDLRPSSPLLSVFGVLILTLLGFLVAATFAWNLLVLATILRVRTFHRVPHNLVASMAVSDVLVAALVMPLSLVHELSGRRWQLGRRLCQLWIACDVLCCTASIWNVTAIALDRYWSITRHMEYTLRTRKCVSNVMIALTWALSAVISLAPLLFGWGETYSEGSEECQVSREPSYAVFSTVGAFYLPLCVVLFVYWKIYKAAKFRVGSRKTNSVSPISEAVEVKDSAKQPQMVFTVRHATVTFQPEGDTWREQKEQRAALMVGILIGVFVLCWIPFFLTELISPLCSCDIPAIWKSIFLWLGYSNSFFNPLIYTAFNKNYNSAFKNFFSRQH

Compound	activation
CCCCCCCCCCCCn1ccc(=N)cc1	14.5% (active)
COc1ccc(S(=O)(=O)NCc2ccc(C(=O)N3CCC4(CC3)OCCO4)cc2)cc1	3.27%
CN(C)C(=O)Oc1cc(=O)n2c3c(cccc13)CCC2	2.56%
Cc1ccc(-c2cc(C(=O)N3CCC4(CC3)OCCO4)no2)cc1	1.14%
O=C(Cc1ccccc1)N1CCN(C2CCCCCC2)CC1	1.91%
CC[N+](CC)(CC)CCCCCCCCCC[N+](CC)(CC)CC	2.35%
C[C@]12CC[C@H](O)C[C@H]1CC[C@@H]1C2CC[C@]2(C)[C@@H](C3=CC(=O)OC3)[C@@H](O)C[C@]12O (stereo not given in full)	16.5%
COC1C(O)C(C)OC(OC2CCC3(C=O)C(CCC4C3CCC3(C)C(C5=CC(=O)OC5)CCC43O)C2)C1O (stereo not given)	20% (active)
COC(=O)C(O)(c1ccc(NC(=O)c2ccco2)c(OC)c1)C(F)(F)F (stereo not given)	-2.39%
Cc1cc(C(=O)OCC(=O)Nc2c(F)cccc2F)c(C)n1C1CC1	-0.58%
CCOC(=O)c1c(C)c(C(=O)N2CCC3(CC2)OCCO3)c(C)n1CC	10.3% (active)
CC(C)Oc1cccc(C(=O)C2CCCN(C3CCOCC3)C2)c1 (stereo not given)	3.38%
C/C=C/CC1(CC)C(=O)NC(=S)NC1=O	0.5%
CCOP(=O)(OCC)C(O)c1ccc(OC)cc1OC (stereo not given)	-1.32%
Oc1ccc2c3c1OC1[C@H](O)CC[C@@]4(O)[C@@H](C2)N(CC2CC2)CC[C@]314 (stereo not given in full)	2.68% and -1.51%
